Rows were chosen to be rich in hits. Some 0.93% of all compounds tested hit in one or more screens of this group.
HIV TAR-Tat: HIV-1 TAR-Tat binding disruption. HIV-1 TAR RNA, Tat peptide displacement FRET; hits give high values. z-score (concentration not given with the values). actives 0.6% (n = 100,000); active means z-score of 3 or more in at least 2 runs
CDC25B CDK2 inh: human CDC25B-CDK2/CyclinA binding inhibition; P30305+P24941; HTRF CDC25B-CDK2/CyclinA binding, anti-His/anti-Flag; hits give high values; z-score (concentration not given with the values); actives 0.72% (n = 94,000); AID 1259370; in the data active means z-score above about 3.2
An asterisk follows results filed as active; / = no result shown.

SMILES | HIV TAR-Tat | CDC25B CDK2 inh
O=C(Cc1ccccc1)Nc1nn2c(-c3ccccc3)nnc2s1 | 1.4 | -1.3
O=C(Cn1ncc2c1-c1ccccc1OC2)Nc1ccc(F)c(Cl)c1 | -0.04 | -1.2
O=C(O)CCSc1cccc2cccc(C(=O)O)c12 | / | 11*
COC(=O)c1c(SCC(=O)Nc2ccc(F)c(F)c2)[nH]c2ccc(Cl)cc2c1=O | -0.18 | /
O=C(CCc1nc2sc3c(c2c(=O)[nH]1)CCCCC3)N1CCN(Cc2ccc3c(c2)OCO3)CC1 | 10* | /
Cc1ccc(C(C)C)c(OCC(=O)N2N=C3CCC(C)CC3C2(O)C(F)(F)F)c1 (stereo unspecified) | / | -0.9
COc1cc(CNC(=O)c2sc3nc(-c4ccncc4)ccc3c2N)cc(OC)c1 | 1.2 | -1.5
CCOCCCNc1cc(N2CCN(C3CCCCC3)CC2)c2noc3c2c1C(=O)c1ccccc1-3 | 1.5 | -1.8
CCc1c(C)nc2n(c1=O)C(CS(=O)(=O)c1ccc(C)cc1)CS2 (stereo unspecified) | 0.37 | -1.6
Cc1ccc(C)c(OCc2nc(-c3ccc(Cl)cc3)no2)c1 | / | -2.2
CSc1ncc(Cl)c(C(=O)Oc2cc(C)cc(C)c2)n1 | 0.69 | 1.4
COc1ccc2oc(=O)c(-c3csc(Nc4ccccc4)n3)cc2c1 | / | -2.1
CCOc1cc(C2CC(=O)N3CN(c4ccc(F)cc4)CSC3=C2C#N)ccc1O (stereo unspecified) | 30* | 1.4
O=C(NCCCO)Nc1ccc2nc(-c3ccccc3)c(-c3ccccc3)nc2c1 | / | -0.48
COc1cccc2c1c(NC(=O)c1cc(C)oc1C)nn2C | / | -1.1
Cc1ccc(C(=O)c2cnc3cc4c(cc3c2N2CCOCC2)OCO4)cc1C | 8.8* | 1.8
O=C1c2cc(O)cc(O)c2OC[C@@H]1c1ccc(O)c(O)c1 | 23* | /
Cn1c(=O)c2cc3cc(Cl)ccc3nc2c2c(=O)n(-c3ccccc3)c(=O)n(-c3ccccc3)c21 | / | -1.3
Cc1oc2ccc(NS(=O)(=O)c3ccc(F)cc3)cc2c1C(=O)O | 1.7 | 0.13
Cc1[nH]c2ccc(-c3nnc(SC(C)C(=O)Nc4ccc5c(c4)OCCO5)o3)cc2c1C (stereo unspecified) | -2.1 | 0.43
Cc1cccc(NC(=O)Nc2ccc(C(C)(C)C)cc2)n1 | / | -1.3
CCc1ccc2c(c1)c(=O)c(S(=O)(=O)c1ccc(F)cc1)cn2C | 0.62 | 1.3
Cc1ccc2nc(NC3=NCN(CCc4cccs4)CN3)nc(C)c2c1 | -0.67 | 0.02
COc1cc2nc(N3CCCN(C)CC3)nc(NC3CCN(Cc4ccccc4)CC3)c2cc1OC | 5.1* | 0.41
Cc1cc(C)c2c(N)c(S(=O)Cc3ccccc3)sc2n1 (stereo unspecified) | / | -1.3
SMILES | HIV TAR-Tat | CDC25B CDK2 inh
CN(C)c1ccc(-n2[nH]nnc2=S)cc1 | / | -0.95
O=C(O)c1cccc2cccc(C(=O)O)c12 | / | -1.3
O=C(C1CCCN(c2nnc(N3CCCC3=O)s2)C1)N1CCCCC1 (stereo unspecified) | 0.45 | /
CC1CCC(NC(=O)C2(C)Cn3c(cc4occc43)C(=O)N2Cc2cccs2)CC1 (stereo unspecified) | 10* | /
C=CCNC(=O)Nc1ccc2nc(-c3ccccc3)c(-c3ccccc3)nc2c1 | / | -0.53
CCCS(=O)(=O)c1ncc(Cl)c(C(=O)Nc2sc3c(c2C(=O)OCC)CCCC3)n1 | 1.9 | -0.43
CN1CCN(c2cc(Nc3ccc4c(c3)OCCO4)c3c4c(onc24)-c2ccccc2C3=O)CC1 | -7 | 11*
O=C(NCc1ccc2c(c1)OCO2)c1ccc2nc3[nH]c4ccccc4c3nc2c1 | 1.7 | /
Cc1ccc(-c2nc3ccc(N)cc3[nH]2)cc1 | -7.6 | -2
COC(=O)c1cc2oc(C)cc2n1CC(=O)NCCC1=CCCCC1 | -0.54 | -0.26
CC1CCC(NC(=O)C2(C)Cn3c(cc4occc43)C(=O)N2Cc2ccco2)CC1 (stereo unspecified) | 19* | /
COCCCNC(=O)C(NS(=O)(=O)c1cccs1)C(C)C (stereo unspecified) | 1.2 | /
O=C(O)CCSc1ncnc2c1sc1cccc(F)c12 | 5.4* | -0.58
COc1ccc(OC)c(C2/C(=C(\O)c3ccccc3)C(=O)C(=O)N2c2cccnc2)c1 (stereo unspecified) | 1.9 | -3.8
CCCCC1(C)OC(=O)C(=Cc2cc3c(cc2[N+](=O)[O-])OCO3)C(=O)O1 (stereo unspecified) | / | 20*
COc1ccc(C2=NN3C(C2)c2ccccc2OC3c2ccncc2)cc1OC (stereo unspecified) | -0.61 | -0.92
